Source: PubChem (National Center for Advancing Translational Sciences (NCATS))
The list is not random: actives were taken first. Their share in the collection is about 10%.
GPT2 inh: blocks human glutamate pyruvate transaminase 2; 0.25% of 100,000 active; Q8TD30; Potency, µM (titrated, usually from 57.7 µM), for the others: at the top dose activity change, negative = inhibition, usual class: inhibitors; Recombinant GPT2, coupled pyruvate oxidase/HRP Amplex Red fluorescence; also: nearly all actives have a fitted effect of over 60% in size
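GPT2 10ng/uL, a-KG 250uM, L-Ala 2mM, HEPES pH7.5 + 0.0001% Tween; 30 min RT. Then Amplex mix (PO/HRP/ThPP), 30 min RT dark, fluorescence. AOA 50uM used as positive control.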
NIH3T3 tox: NIH 3T3 cell cytotoxicity | NIH 3T3 viability, CellTiter-Glo ATP luminescence, 48-72 h | Potency, µM (highest dose often 96.7 µM), inactives show top-dose activity change, negative = cytotoxicity, usual class: inhibitors | 4.3% of 94,000 active | AID 1345082; also: nearly all actives have a fitted effect of over 55% in size
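ATP-dependent luminescence (CellTiter-Glo) served as the viability signal for NIH 3T3 cells treated with compound for 48 or 72 hr at 37 °C.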
HEK cytotox: kills HEK 293 cells; 6.6% of 94,000 active; Potency, µM (highest dose often 115 µM), for the others: at the top dose activity change, negative = cytotoxicity, usual class: inhibitors; HEK 293 viability, ATP luminescence (CellTiter-Glo), 48-72 h; AID 1345083; also: nearly all actives have a fitted effect of over 60% in size
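qHTS cytotoxicity; HEK 293, 250 cells/well; compound pinned; 48 or 72 hr, 37 degree Celsius, 5% CO2, 95% humidity; CellTiter-Glo, 10 min RT; luminescence (ATP).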
NPR1 antag: antagonists of human natriuretic peptide receptor Npr1. Potency, µM (titrated, usually from 46.3 µM), without a hit: top-dose activity change, negative = inhibition, hits mostly inhibitors. P16066. AID 1347048. 1.6% of 76,000 active. HEK293 hNpr1 GloSensor cGMP, ANP-stimulated luminescence; calls by dose curve; also: nearly all actives have a fitted effect of over 60% in size
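Compound pre-incubated 30 min at room temperature on GloSensor-loaded HEK293 cells stably carrying hNpr1 and the pGS-40F cGMP biosensor. Stimulation uses hNppA at 0.1 nM final; luminescence is taken at baseline and 20 min post-agonist.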
FLuc inh: blocks purified firefly luciferase enzyme activity; P08659; purified P. pyralis luciferase, luminescence, biochemical; Potency, µM (highest dose often 115 µM), most hits filed as inhibitors; 2.5% of 76,000 active; AID 1347043; also: nearly all actives have a fitted effect of over 65% in size
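Luminescence read by CCD imaging after purified firefly luciferase (10nM final) was added to substrate buffer holding 10uM D-luciferin and 10uM ATP, pH 7.5, pre-dosed with compound.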
Numbers without * were called inactive; i = inactive; ? = inconclusive; · = not tested or not shown; [ ] = another dose, or the depositor's remark. Unless noted, calls follow the shape of the dose curve; as a rule, active = well fitted curve in the direction sought with a large enough effect; inconclusive = small, poorly fitted or top-dose-only effect, or another doubt; inactive = no such curve, though single readings can be large; an effect the other way counts as inactive or inconclusive. % is scaled to controls: 0 for no effect and ±100 for the full control effect; potency is read from the fitted curve at half-maximal effect.

SMILES | GPT2 inh | NIH3T3 tox | HEK cytotox | NPR1 antag | FLuc inh
O=C(Cc1ccccc1)N1CC(Oc2ccc(-c3nc(-c4ccccc4)no3)cc2)C1 | 2.0% | -4.9% | ? | ? | ?
CCCn1cc2c3c(cccc31)CN(C(=O)COc1ccc(F)cc1)CC2 | -15.9% | ? | 44.7µM* | -22.1% | i
COCCNC(=O)C1CCCN1Cc1cccc(-c2cccc(OC)c2)c1 (centres undefined) | 0.8% | ? | ? | · | ·
COc1ccc(CN2CCC3(CC2)CC(=O)c2ccccc2O3)cc1 | i | -21.6%[138 µM] | -23.6%[172 µM] | -1.3%[70.6 µM] | i
Cn1ncc2c(C(=O)N3CCN(Cc4ccccc4)CC3)cc(-c3ccccc3F)nc21 | · | ? | 39.8µM* | · | ·
CNC(=O)c1cc(-c2cnn(C)c2)cc2c1OCCN2Cc1cccnc1 | i | 39.8µM* | i | 1.8%[70.6 µM] | i
O=C(c1nnc(COc2ccc(F)c(F)c2)n1-c1ccccc1)N1CCC[C@@H]1C(c1ccccc1)c1ccccc1 | -3.4% | 4.47µM* | ? | -6.3% | i
COc1ccc(CCC(=O)N2CC[C@@H]3COCCN(Cc4ccncc4)[C@@H]3C2)cc1 | i | ? | -3.7% | -12.0% | 39.8µM*
O=C(O)COc1ccc(-c2nccc3c2C(=O)N(Cc2ccccc2)CC(COc2ccc4cccnc4c2)O3)cc1 (centres undefined) | -19.2% | ? | 4.7% | 2.4% | ?
O=C(CCc1ccccc1)N1CC(Oc2cccc(-c3nc(-c4ccccc4)no3)c2)C1 | -5.6% | ? | ? | · | ·
CCN(CC)C(=O)c1csc(-c2cccc(OC(C)C)c2)n1 | -14.2% | ? | 39.8µM* | ? | i
FC(F)(F)c1ccc(CN2CCn3c(nnc3-c3ccncc3)C2)cc1 | i | ? | -26.3% | · | ·
COc1cccc(CNC(=O)CNC(=O)c2cccc(-c3ccc(SC)cc3)c2)c1 | ? | -33.6% | 22.4µM* | · | ·
Cc1nn(-c2ccccc2)c2c1C(C(C)C)N(C1CN(C(=O)c3ccc(C(F)(F)F)cc3)C1)C2=O (centres undefined) | · | -22.4% | i | · | ·
O=C(Nc1ccc2c(c1)OCCO2)N1CCCC(Cn2cnc3cccnc32)C1 (centres undefined) | i | -0.9% | 6.3% | 2.9% | 28.2µM*
Cc1ccc(OCc2nc(C3CN(C(=O)C4(c5ccccc5)CC4)C3)no2)cc1 | i | ? | ? | 1.3% | i
O=C(Nc1ccc2c(N3CCCC3)ncnc2c1)c1cc(F)ccc1F | -17.9% | ? | ? | -16.5% | i
COc1ccc(Cn2c3c(c(=O)n2Cc2ccccc2)CCN(C(=O)c2cocn2)C3)cc1 | -18.9% | 25.1µM* | i | 7.9% | i
COCc1nc(-c2ccc(OC3CCN(C(=O)NCc4ccc(F)cc4)C3)cc2)no1 (centres undefined) | i | ? | ? | ? | i
Cc1cccc(C)c1OC1CN(c2cc(C3CC(O)C3)nc(N)n2)C1 (centres undefined) | 4.1% | -21.2% | 35.5µM* | -7.0% | i
COc1ccccc1-c1nc2nccc(-c3ccc4c(c3)OCCCO4)n2n1 | -3.6% | ? | 17.8µM* | -12.3% | ?
CCC1Oc2ccc(NC(=O)c3ccc4c(c3)OCO4)cc2CN(Cc2ccccc2)C1=O (centres undefined) | 1.1% | -26.5% | 89.1µM* | -2.3% | i
O=C1Nc2ccccc2OCC12CCN(Cc1ccccc1)CC2 | i | -20.1%[138 µM] | ? | 21.9%[70.6 µM] | i
CC(C)NC(=O)N1CCC2(CC1)CC(CCOc1ccncc1)CCO2 (centres undefined) | -6.9% | -30.3% | -25.5% | · | ·
COc1ccccc1Cn1c(=O)c(C(=O)N2CCOCC2)nc2cccnc21 | i | -20.5% | 2.2% | · | ·
SMILES | GPT2 inh | NIH3T3 tox | HEK cytotox | NPR1 antag | FLuc inh
CO[C@@H]1C[C@@H]2CC(C)(C)OC[C@@]2(O)[C@H]1N1CCN(c2ccc([N+](=O)[O-])cc2)CC1 | -4.4%[27.3 µM] | -31.3%[46.1 µM] | ? | · | ·
Cc1ccc(OCCC2CCN(C(=O)c3cc(CN4CCOCC4)on3)C2)cc1 (centres undefined) | i | -16.6% | 79.4µM* | ? | i
COc1cccc(CNC(=O)Cn2c(-c3cccc(Cl)c3)nc(C)c(CCO)c2=O)c1 | i | ? | 22.4µM* | 3.8% | i
COc1cccc(-c2cc(C(=O)Nc3ccc(F)cc3)c3cnn(C)c3n2)c1 | · | -13.5% | ? | · | ·
O=C(c1ccn(C(F)F)n1)N1CCc2nc(-c3ccc(Cl)cc3)[nH]c2C1 | 5.0% | ? | 89.1µM* | -0.3% | ?
Cn1cc(CN2CCN3CCCC3C2)c(-c2ccc(C3CCCCC3)cc2)n1 (centres undefined) | ? | ? | 25.1µM* | 5.8% | ?
CCCCNC(=O)C1CCN(C(=O)c2ncn3c2COC(c2ccc(F)cc2)C3)CC1 (centres undefined) | i | -2.3% | -15.4% | 1.0% | 39.8µM*
CC1CCCN(c2ncnc3c2CN(C2CCCNCC2)C(=O)CN3C)C1 (centres undefined) | -23.4% | i | -4.0% | · | ·
CCOC(=O)C1CCN(C(=O)c2cn3cc(-c4ccc(C(F)(F)F)cc4)sc3n2)CC1 | i | 39.8µM* | ? | · | ·
C[C@@]12CO[C@@H](Cc3ccccc3)O[C@@H]1CC[C@]1(C)C2CC[C@@H](O)[C@H]1CC(=O)NCc1cc(F)cc(F)c1 (some centres undefined) | -17.7% | 39.8µM* | 39.8µM* | -14.6% | i
O=C(NCc1cccs1)c1ccc2nc(-c3ccccn3)oc2c1 | 0.6% | ? | ? | · | ·
CNC(=O)c1cc(C2CC2)nc2c1c(C1CCN(C(=O)c3ccccc3)CC1)nn2C | · | -5.0% | i | · | ·
O=c1n(CCN2CCCN([S+](=O)([O-])c3cccs3)CC2)nc2n1CCCC2 | · | -10.4% | -9.7% | · | ·
CN(C)c1ccc(-c2cc(-c3ccc(=O)[nH]c3)c3cncn3c2)cc1 | i | ? | -17.1%[172 µM] | -13.7%[70.6 µM] | ?
NC(=O)c1cccc(CN2CCC3(C2)CN(C(=O)C2CCCC2)c2ccccc2CO3)c1 (centres undefined) | -4.4% | -22.3% | ? | · | ·
CC(C)c1ccc(S(=O)(=O)N2CCCC2Cc2noc(Cc3ccccc3)n2)cc1 (centres undefined) | i | ? | 25.1µM* | · | ·
O=C(Nc1ccc(Cl)cc1)N1CCN(Cc2ccccc2-c2ccccc2F)CC1 | -5.8% | ? | ? | · | ·
CSc1ccc(CNC(=O)c2cc3c(=O)[nH]c(C)cn3n2)cc1 | i | -25.2% | -8.8% | 8.6% | 12.6µM*
Cc1ccsc1-c1nc(C2CC(=O)N(C3CCCCC3)C2)no1 (centres undefined) | i | -25.4% | 79.4µM* | -1.8% | i
COc1ccccc1-c1nnc2n1C(C(=O)NCc1ccc(F)cc1)CC2 (centres undefined) | ? | 2.8% | i | · | ·
COc1cccc(C(=O)N2CCC(n3cc(-c4nc(C)no4)nn3)C2)c1 (centres undefined) | -2.4% | -5.6% | -0.2% | -0.9% | i
COc1ccccc1-c1nc(C(=O)NCc2ccc(F)cc2)n2ccncc12 | 1.0% | ? | ? | · | ·
